Drawing on PubChem BioAssay AID720651 (The Scripps Research Institute Molecular Screening Center, 2013), this text covers IC50 for one molecule.

The IC50 is the concentration that inhibits the measured activity by half.

A short description of the assay: binds r(CAG) RNA repeats in late stage dose response, late-stage follow-up, biochemical, fluorescence, dose response, powder samples (AID 720651). The following applies: r(CAG) RNA TO-PRO-1 dye displacement.

The list shows a part of the results. The source made the active and inactive calls. The rule behind the calls is not given here.

Turning to `Cc1noc(NS(=O)(=O)c2ccc(NC(=O)c3oc4ccc(F)cc4c3C)cc2)c1C`, the IC50 is 1260 nM (active).
